Calls of active or inactive are those of the source.

This assay can be described thus: fission yeast growth modulation, primary screen, strain 972, OD600, 24 h, no modulator (AID 1090).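 Note: basal condition with compound alone and no growth modifier present; test concentration not given here.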 The conditions noted are these: S. pombe 972 growth, higher = more signal, called active from +8 up or from −8 down.
As to `O=C1[C@H]2C=C(Br)[C@H](C[C@@H]2c2ccccc2)[C@@]12CO2`, the z-score was -14.7 (active).

With `CN1C(=O)C2C=CC(C(O)c3cccs3)N(Nc3ccccc3)C2C1=O` (configuration not stated), the z-score is 0.917 (inactive).

On to `COCCOC(=O)N1C(=O)[C@@]2(c3cc(C#CCCO)ccc31)[C@H](C(=O)Nc1nc3ccccc3s1)[C@H]1C(=O)O[C@H](c3ccccc3)[C@H](c3ccccc3)N1[C@@H]2c1ccc(OCCO)cc1`, for which the z-score was 1.09 (inactive). `CC(C)(C)OC(=O)CC[C@@]12N=C(c3ccc(OCCCO)cc3)O[C@@H]1c1ccccc1N(CCS(=O)(=O)c1ccccc1)C2=O`: the z-score is 0.326 (inactive). On to `COC(=O)[C@@]1(Cc2ccccc2)[C@H]2c3cc(C(=O)N4CCCC4)n(Cc4nc5ccccc5[nH]4)c3C[C@H]2CN1C(=O)c1ccccc1`, for which the z-score was 0.193 (inactive). As for `O=C1OCCC/C=C\[C@H]2OC34C=CCN(Cn5nnc6ccccc65)C(=O)[C@H]3N(CCO)C(=O)[C@@H]4C12` (some centres not stated), the figure is -0.0999 (inactive); as for `COc1cc2c(cc1O)C(C1CC1)N(Cc1cc3c(cc1Br)OCO3)CC2` (configuration not stated), -3.12 (inactive). As for `COCCOC(=O)N1C(=O)[C@@]2(c3cc(C#CC4=CCCCC4)ccc31)[C@H](C(=O)N1CCc3cc(OC)c(OC)cc3C1)[C@H]1C(=O)O[C@H](c3ccccc3)[C@H](c3ccccc3)N1[C@@H]2c1ccc(OCCO)cc1`, the figure is 0.713 (inactive); as for `Cc1ccc(S[C@]2(C(=O)NC(C)C)CC(=O)N(Cc3ccccc3Cl)[C@@H]2c2ccc(CO)cc2I)cc1`, -1.98 (inactive); as for `COCCOC(=O)N1C(=O)[C@@]2(c3cc(C#CC4=CCCCC4)ccc31)[C@H](C(N)=O)[C@H]1C(=O)O[C@H](c3ccccc3)[C@H](c3ccccc3)N1[C@@H]2c1ccc(OCCO)cc1`, 1.28 (inactive).

Take `O=C1C2C=CC(C(O)C(c3ccccc3)c3ccccc3)N(n3cnnc3)C2C(=O)N1Cc1ccccc1` (configuration not stated): the z-score is -0.615 (inactive). As for `CC(C)(C)OC(=O)CC[C@@]1(C(=O)NCCN2CCOCC2)N=C(c2ccc(OCCCO)cc2)O[C@@H]1c1ccccc1N=[N+]=[N-]`, the figure is -0.182 (inactive); as for `CN(C)C(=O)[C@@]1(Cc2ccccc2)N=C(c2ccc(OCCCO)cc2)O[C@H]1c1ccccc1N=[N+]=[N-]`, -1.89 (inactive). For `Cc1ccc(S[C@]2(C(=O)NCC(F)(F)F)CC(=O)N(C(C)C)[C@@H]2c2ccc(CO)cc2I)cc1`, the z-score was -0.704 (inactive). With `CCOc1cc(C(O)C2C=CC3C(=O)N(c4ccccc4)C(=O)C3N2Nc2ccccc2)ccc1O` (configuration not stated), the z-score is -0.692 (inactive). Under `C=CCNC(=O)[C@H]1[C@@H]2C(=O)O[C@@H](c3ccccc3)[C@@H](c3ccccc3)N2[C@@H](c2ccc(OCCO)cc2)[C@]12C(=O)N(C(=O)OCCOC)c1ccccc12` stands 0.0313 (inactive); under `C=CCN1C(=O)[C@@]2(O[C@@H](CCO)[C@H]([Si](C)(C)c3ccc(OC)cc3)[C@H]2C)c2cc(NC(=O)c3ccc(OC)cc3)ccc21`, -2.29 (inactive); under `C[C@]1(C(=O)NC2CC2)c2ccccc2C(=O)N(Cc2cc(C(F)(F)F)cc(C(F)(F)F)c2)[C@H]1c1ccc(CO)cc1`, -1.05 (inactive). Consider `CC(C)OC(=O)C=C1C[C@@H](c2ccccc2C(F)(F)F)O[C@@H](c2ccccc2C(F)(F)F)O1`, for which the z-score is 1.17 (inactive). Regarding `CC(C)(C)OC(=O)CC[C@]1(C(=O)O)N=C(c2ccc(OCCCO)cc2)O[C@H]1c1ccccc1N=[N+]=[N-]`, the z-score was 0.179 (inactive). As for `O=C1OCC=C[C@H]2OC34C=CCN(c5ccc6ccccc6c5)C(=O)[C@H]3N(CCCCCCO)C(=O)[C@@H]4[C@@H]12` (some centres not stated), the figure is -0.715 (inactive). Take `COc1cc2c(cc1OC)CN(C(=O)[C@H]1[C@@H]3C(=O)O[C@@H](c4ccccc4)[C@@H](c4ccccc4)N3[C@@H](c3ccc(O)cc3)[C@]13C(=O)Nc1ccc(C#CCNC(N)=O)cc13)CC2`: the z-score was -0.363 (inactive). Consider `C=CCC(OC(C)=O)[C@@H]1[C@@H](N(Cc2cccc3ccccc23)C(=O)c2ccc(-c3ccccc3)cc2)c2cc(OCCCO)ccc2N1C(=O)Cc1ccc(OC)cc1` (some centres not stated), for which the z-score is -0.445 (inactive). Under `COC(=O)c1c(CC[C@@H](CO)NC(=O)N2CCC[C@H]2Cn2cc(-c3ccccn3)nn2)oc(C(C)=O)c1C(=O)OC` stands 0.195 (inactive); under `C=CCNC(=O)[C@@H]1[C@H]2C(=O)O[C@H](c3ccccc3)[C@H](c3ccccc3)N2[C@H](c2ccc(OCCO)cc2)[C@@]12C(=O)Nc1ccc(C#Cc3ccc(OC)cc3)cc12`, 0.961 (inactive); under `CN1C(=O)C2C=CC(C(O)c3cc(C(F)(F)F)cc(C(F)(F)F)c3)N(N3CCCCC3)C2C1=O` (configuration not stated), 0.763 (inactive).

For `COCCOC(=O)N1C(=O)[C@@]2(c3cc(C#CCCO)ccc31)[C@H](C(=O)N1CCN(c3ncccn3)CC1)[C@H]1C(=O)O[C@H](c3ccccc3)[C@H](c3ccccc3)N1[C@@H]2c1ccccc1OCCO`, the z-score is 0.411 (inactive).
